Results published in PubChem BioAssay AID1159580 (chemical genetic matrix, 2015).
About 2,000 (36%) of roughly 5,500 compounds were called active. Not shown: some 18% with an inconclusive outcome. No stated cut-off is given here; in the data, active means normalized growth mostly below about 0.91 (no sharp cut-off); inconclusive means no clear call, values can overlap the other calls; inactive means mostly above about 0.92. The list shows a part of the results.

Assay: chemical genetic growth profiling, strain panel (AID 1159580);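 further: tested at 20 µM; growth read once vehicle control cultures reached saturation at 30 °C; 1 = growth at the plate median or of vehicle wells; lower values mean less growth of the strain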
Settings: growth OD

Measured: normalized growth

O=C(O)c1ccccc1C(=O)Nc1ccc(S(=O)(=O)Nc2nccs2)cc1
inactive: S. cerevisiae deletion strains, locus YJR066W, strain TOR1, hits give low values 0.983 | S. cerevisiae deletion strains, locus YJR075W, strain HOC1, hits give low values 1.02 | S. cerevisiae deletion strains, locus YKL009W, strain mrt4, hits give low values 1.03 | S. cerevisiae deletion strains, locus YKL068W, hits give low values 0.987 | S. cerevisiae deletion strains, locus YKL085W, strain MDH1 (second series), hits give low values 0.984 | S. cerevisiae deletion strains, locus YKL085W, strain MDH1, hits give low values 0.984 | S. cerevisiae deletion strains, locus YKL160W, strain elf1, hits give low values 0.972 | S. cerevisiae deletion strains, locus YKL190W, strain CNB1, hits give low values 1 | S. cerevisiae deletion strains, locus YKR001C, strain vps1, hits give low values 1 | S. cerevisiae deletion strains, locus YKR026C, strain gcn3, hits give low values 0.981 | S. cerevisiae deletion strains, locus YKR091W, strain srl3, hits give low values 0.984 | S. cerevisiae deletion strains, locus YLL001W, strain dnm1, hits give low values 0.966 | S. cerevisiae deletion strains, locus YLL026W, hits give low values 0.988 | S. cerevisiae deletion strains, locus YLL041C, strain sdh2, hits give low values 0.969 | S. cerevisiae deletion strains, locus YLR027C, strain aat2, hits give low values 0.982 | S. cerevisiae deletion strains, locus YLR039C, strain RIC1, hits give low values 1 | S. cerevisiae deletion strains, locus YLR058C, strain SHM2, hits give low values 1.01 | S. cerevisiae deletion strains, locus YLR102C, strain apc9, hits give low values 0.99 | S. cerevisiae deletion strains, locus YLR113W, strain HOG1, hits give low values 1 | S. cerevisiae deletion strains, locus YLR221C, strain rsa3, hits give low values 0.95 | S. cerevisiae deletion strains, locus YLR258W, strain gsy2, hits give low values 0.986 | S. cerevisiae deletion strains, locus YLR262C, strain YPT6 (second series), hits give low values 1 | S. cerevisiae deletion strains, locus YLR262C, strain YPT6, hits give low values 1.03 | S. cerevisiae deletion strains, locus YLR268W, strain sec22, hits give low values 0.998 | S. cerevisiae deletion strains, locus YLR320W, strain mms22, hits give low values 0.976 | S. cerevisiae deletion strains, locus YLR330W, strain CHS5, hits give low values 1 | S. cerevisiae deletion strains, locus YLR342W, strain FKS1 (second series), hits give low values 0.994 | S. cerevisiae deletion strains, locus YLR342W, strain FKS1, hits give low values 0.99 | S. cerevisiae deletion strains, locus YLR357W, strain rsc2, hits give low values 0.975 | S. cerevisiae deletion strains, locus YLR370C, strain arc18, hits give low values 0.959 | S. cerevisiae deletion strains, locus YLR371W, strain rom2, hits give low values 0.998 | S. cerevisiae deletion strains, locus YLR384C, strain iki3, hits give low values 0.976 | S. cerevisiae deletion strains, locus YLR418C, strain cdc73, hits give low values 0.992 | S. cerevisiae deletion strains, locus YML016C, strain PPZ1, hits give low values 0.995 | S. cerevisiae deletion strains, locus YML032C, strain rad52, hits give low values 0.994 | S. cerevisiae deletion strains, locus YML120C, strain ndi1, hits give low values 0.969 | S. cerevisiae deletion strains, locus YML124C, strain tub3, hits give low values 0.992 | S. cerevisiae deletion strains, locus YMR058W, strain fet3, hits give low values 0.98 | S. cerevisiae deletion strains, locus YMR078C, strain ctf18, hits give low values 0.99 | S. cerevisiae deletion strains, locus YMR125W, strain sto1, hits give low values 0.96 | S. cerevisiae deletion strains, locus YMR129W, hits give low values 0.989 | S. cerevisiae deletion strains, locus YMR205C, strain PFK2, hits give low values 0.965 | S. cerevisiae deletion strains, locus YMR223W, strain ubp8, hits give low values 0.998 | S. cerevisiae deletion strains, locus YMR231W, strain pep5, hits give low values 0.974 | S. cerevisiae deletion strains, locus YMR307W, strain GAS1, hits give low values 0.973 | S. cerevisiae deletion strains, locus YNL067W, strain RPL9B, hits give low values 1.01 | S. cerevisiae deletion strains, locus YNL071W, strain lat1, hits give low values 0.987 | S. cerevisiae deletion strains, locus YNL128W, strain TEP1, hits give low values 1.02 | S. cerevisiae deletion strains, locus YNL183C, strain NPR1, hits give low values 0.975 | S. cerevisiae deletion strains, locus YNL209W, strain ssb2, hits give low values 0.989 | S. cerevisiae deletion strains, locus YNL233W, strain BNI4, hits give low values 1.01 | S. cerevisiae deletion strains, locus YNL248C, strain rpa49, hits give low values 0.97 | S. cerevisiae deletion strains, locus YNL250W, strain rad50, hits give low values 1 | S. cerevisiae deletion strains, locus YNL271C, strain bni1, hits give low values 0.982 | S. cerevisiae deletion strains, locus YNL298W, strain CLA4, hits give low values 0.995 | S. cerevisiae deletion strains, locus YNL307C, strain MCK1, hits give low values 1 | S. cerevisiae deletion strains, locus YNL322C, strain KRE1 (second series), hits give low values 0.945 | S. cerevisiae deletion strains, locus YNL322C, strain KRE1, hits give low values 1.01 | S. cerevisiae deletion strains, locus YNR049C, strain mso1, hits give low values 0.976 | S. cerevisiae deletion strains, locus YNR052C, strain pop2, hits give low values 0.994 | S. cerevisiae deletion strains, locus YOL006C, strain TOP1, hits give low values 1.02 | S. cerevisiae deletion strains, locus YOL012C, strain htz1 0.647 | S. cerevisiae deletion strains, locus YOL147C, strain pex11, hits give low values 0.987 | S. cerevisiae deletion strains, locus YOR001W, strain rrp6, hits give low values 0.999 | S. cerevisiae deletion strains, locus YOR061W, strain CKA2, hits give low values 1 | S. cerevisiae deletion strains, locus YOR069W, strain VPS5, hits give low values 1 | S. cerevisiae deletion strains, locus YOR070C, strain gyp1, hits give low values 0.976 | S. cerevisiae deletion strains, locus YOR080W, strain dia2, hits give low values 0.973 | S. cerevisiae deletion strains, locus YOR083W, strain WHI5, hits give low values 0.983 | S. cerevisiae deletion strains, locus YOR106W, strain vam3, hits give low values 0.972 | S. cerevisiae deletion strains, locus YOR136W, strain idh2, hits give low values 1 | S. cerevisiae deletion strains, locus YOR144C, strain elg1, hits give low values 0.993 | S. cerevisiae deletion strains, locus YOR184W, strain ser1, hits give low values 1 | S. cerevisiae deletion strains, locus YOR231W, strain MKK1, hits give low values 1.04 | S. cerevisiae deletion strains, locus YOR265W, strain rbl2, hits give low values 0.99 | S. cerevisiae deletion strains, locus YOR270C, strain vph1, hits give low values 0.983 | S. cerevisiae deletion strains, locus YOR290C, strain snf2, hits give low values 0.959 | S. cerevisiae deletion strains, locus YOR316C, strain cot1, hits give low values 1.01 | S. cerevisiae deletion strains, locus YPL051W, strain arl3, hits give low values 1 | S. cerevisiae deletion strains, locus YPL078C, strain atp4, hits give low values 0.983 | S. cerevisiae deletion strains, locus YPL106C, strain sse1, hits give low values 0.936 | S. cerevisiae deletion strains, locus YPL240C, strain hsp82, hits give low values 0.979 | S. cerevisiae deletion strains, locus YPL241C, strain CIN2, hits give low values 0.999 | S. cerevisiae deletion strains, locus YPL256C, strain CLN2, hits give low values 1.02 | S. cerevisiae deletion strains, locus YPR119W, strain clb2, hits give low values 0.99 | S. cerevisiae deletion strains, locus YPR141C, strain kar3, hits give low values 0.984 | S. cerevisiae deletion strains, locus YPR163C, strain tif3, hits give low values 0.993 | S. cerevisiae deletion strains, locus YPR167C, strain met16, hits give low values 0.997 | S. cerevisiae deletion strains, strain wtn01, hits give low values 0.995 | S. cerevisiae strains, strain wild type, hits give low values 1
